The campaign covered roughly 5,500 compounds. About 2,000 (36%) were called active. Inconclusive results (about 18%) are left out. The list shows a part of the results. A number with no mark means an inactive call. Rule as the data show it: active = normalized growth mostly below about 0.91 (no sharp cut-off); inconclusive = no clear call, values can overlap the other calls; inactive = mostly above about 0.92.
Experiment: chemical genetic growth profiling, strain panel (AID 1159580);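 also: tested at 20 µM; growth read once vehicle control cultures reached saturation at 30 °C; 1 = growth at the plate median or of vehicle wells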
Conditions: growth OD
[1] = S. cerevisiae deletion strains, locus YJR075W, strain HOC1, stronger effect = lower value
[2] = S. cerevisiae deletion strains, locus YMR307W, strain GAS1, stronger effect = lower value
[3] = S. cerevisiae deletion strains, locus YNL128W, strain TEP1, stronger effect = lower value
[4] = S. cerevisiae deletion strains, locus YNL322C, strain KRE1, stronger effect = lower value
[5] = S. cerevisiae deletion strains, locus YPL055C, strain LGE1, stronger effect = lower value
[6] = S. cerevisiae deletion strains, locus YPL241C, strain CIN2, stronger effect = lower value
[7] = S. cerevisiae deletion strains, locus YDL101C, strain DUN1, stronger effect = lower value
[8] = S. cerevisiae deletion strains, locus YHR030C, strain SLT2, stronger effect = lower value

CCCn1c(=O)c2[nH]c(-c3ccc(OCC(=O)NCCN)cc3)nc2n(CCC)c1=O
normalized growth (S. cerevisiae deletion strains, locus YAL040C, strain CLN3, stronger effect = lower value): 1.05 | normalized growth (S. cerevisiae deletion strains, locus YCL061C, strain MRC1 (second series), stronger effect = lower value): 0.984 | normalized growth (S. cerevisiae deletion strains, locus YDR363W, strain ESC2, stronger effect = lower value): 0.983 | normalized growth (S. cerevisiae deletion strains, locus YER002W, strain NOP16, stronger effect = lower value): 0.986 | normalized growth [1]: 0.99 | normalized growth [2]: 1.01 | normalized growth [3]: 0.973 | normalized growth (S. cerevisiae deletion strains, locus YNL175C, strain NOP13, stronger effect = lower value): 0.98 | normalized growth (S. cerevisiae deletion strains, locus YNL197C, strain WHI3, stronger effect = lower value): 0.977 | normalized growth (S. cerevisiae deletion strains, locus YNL224C, strain SQS1, stronger effect = lower value): 0.999 | normalized growth [4]: 0.95 | normalized growth (S. cerevisiae deletion strains, locus YOR083W, strain WHI5 (second series), stronger effect = lower value): 0.984 | normalized growth [5]: 0.973 | normalized growth [6]: 0.985

CSc1cccc(N2C(=O)CC(c3c(Cl)cccc3Cl)CC2=O)c1
normalized growth (S. cerevisiae deletion strains, locus YAR019C, strain CDC15, stronger effect = lower value): 0.99 | normalized growth (S. cerevisiae deletion strains, locus YBL105C, strain PKC1, stronger effect = lower value): 0.98 | normalized growth (S. cerevisiae deletion strains, locus YBR135W, strain CKS1, stronger effect = lower value): 0.987 | normalized growth (S. cerevisiae deletion strains, locus YBR136W, strain MEC1, stronger effect = lower value): 0.989 | normalized growth (S. cerevisiae deletion strains, locus YBR160W, strain CDC28, stronger effect = lower value): 0.989 | normalized growth (S. cerevisiae deletion strains, locus YDL017W, strain CDC7, stronger effect = lower value): 0.99 | normalized growth (S. cerevisiae deletion strains, locus YDL028C, strain MPS1, stronger effect = lower value): 0.997 | normalized growth [7]: 0.987 | normalized growth (S. cerevisiae deletion strains, locus YDL108W, strain KIN28, stronger effect = lower value): 0.988 | normalized growth (S. cerevisiae deletion strains, locus YDL132W, strain cdc53, stronger effect = lower value): 0.982 | normalized growth (S. cerevisiae deletion strains, locus YDL214C, strain PRR2, stronger effect = lower value): 0.997 | normalized growth (S. cerevisiae deletion strains, locus YDR052C, strain DBF4, stronger effect = lower value): 0.988 | normalized growth (S. cerevisiae deletion strains, locus YDR054C, strain cdc34, stronger effect = lower value): 0.983 | normalized growth (S. cerevisiae deletion strains, locus YDR226W, strain ADK1, stronger effect = lower value): 0.983 | normalized growth (S. cerevisiae deletion strains, locus YDR477W, strain SNF1, stronger effect = lower value): 0.992 | normalized growth (S. cerevisiae deletion strains, locus YER123W, strain YCK3, stronger effect = lower value): 0.975 | normalized growth (S. cerevisiae deletion strains, locus YER133W, strain GLC7, stronger effect = lower value): 0.993 | normalized growth (S. cerevisiae deletion strains, locus YFL009W, strain cdc4, stronger effect = lower value): 0.966 | normalized growth (S. cerevisiae deletion strains, locus YFL029C, strain CAK1, stronger effect = lower value): 0.986 | normalized growth (S. cerevisiae deletion strains, locus YFR003C, strain YPI1, stronger effect = lower value): 0.983 | normalized growth (S. cerevisiae deletion strains, locus YFR019W, strain FAB1, stronger effect = lower value): 0.971 | normalized growth (S. cerevisiae deletion strains, locus YFR028C, strain CDC14, stronger effect = lower value): 0.986 | normalized growth (S. cerevisiae deletion strains, locus YGR040W, strain KSS1, stronger effect = lower value): 0.987 | normalized growth (S. cerevisiae deletion strains, locus YGR052W, strain FMP48, stronger effect = lower value): 1.02 | normalized growth (S. cerevisiae deletion strains, locus YGR092W, strain DBF2, stronger effect = lower value): 0.985 | normalized growth [8]: 0.894 | normalized growth (S. cerevisiae deletion strains, locus YHR079C, strain IRE1, stronger effect = lower value): 0.904 | normalized growth (S. cerevisiae deletion strains, locus YHR082C, strain KSP1, stronger effect = lower value): 0.948 | normalized growth (S. cerevisiae deletion strains, locus YHR205W, strain SCH9, stronger effect = lower value): 0.916 | normalized growth (S. cerevisiae deletion strains, locus YIL147C, strain SLN1, stronger effect = lower value): 0.996 | normalized growth (S. cerevisiae deletion strains, locus YJL095W, strain BCK1, stronger effect = lower value): 0.956 | normalized growth (S. cerevisiae deletion strains, locus YJL128C, strain PBS2, stronger effect = lower value): 0.955 | normalized growth (S. cerevisiae deletion strains, locus YJL157C, strain FAR1, stronger effect = lower value): 0.985 | normalized growth (S. cerevisiae deletion strains, locus YJR016C, strain ILV3, stronger effect = lower value): 0.987 | normalized growth (S. cerevisiae deletion strains, locus YJR066W, strain TOR1 (second series), stronger effect = lower value): 0.566 (active) | normalized growth (S. cerevisiae deletion strains, locus YJR066W, strain TOR1, stronger effect = lower value): 0.908 | normalized growth (S. cerevisiae deletion strains, locus YKL048C, strain ELM1, stronger effect = lower value): 0.995 | normalized growth (S. cerevisiae deletion strains, locus YKL067W, strain YNK1, stronger effect = lower value): 0.992 | normalized growth (S. cerevisiae deletion strains, locus YKL101W, strain HSL1, stronger effect = lower value): 0.993 | normalized growth (S. cerevisiae deletion strains, locus YKL193C, strain SDS22, stronger effect = lower value): 0.985 | normalized growth (S. cerevisiae deletion strains, locus YKL203C, strain TOR2, stronger effect = lower value): 1.04 | normalized growth (S. cerevisiae deletion strains, locus YLR113W, strain HOG1, stronger effect = lower value): 0.889 | normalized growth (S. cerevisiae deletion strains, locus YLR133W, strain CKI1, stronger effect = lower value): 1 | normalized growth (S. cerevisiae deletion strains, locus YLR403W, strain SFP1, stronger effect = lower value): 0.946 | normalized growth (S. cerevisiae deletion strains, locus YML070W, strain DAK1, stronger effect = lower value): 0.995 | normalized growth (S. cerevisiae deletion strains, locus YMR001C, strain CDC5, stronger effect = lower value): 0.992 | normalized growth (S. cerevisiae deletion strains, locus YMR205C, strain PFK2 (second series), stronger effect = lower value): 0.997 | normalized growth (S. cerevisiae deletion strains, locus YMR277W, strain FCP1, stronger effect = lower value): 0.983 | normalized growth (S. cerevisiae deletion strains, locus YNL006W, strain LST8, stronger effect = lower value): 0.996 | normalized growth (S. cerevisiae deletion strains, locus YNL020C, strain ARK1, stronger effect = lower value): 0.993 | normalized growth (S. cerevisiae deletion strains, locus YNL161W, strain CBK1, stronger effect = lower value): 0.981 | normalized growth (S. cerevisiae deletion strains, locus YNL183C, strain NPR1, stronger effect = lower value): 0.947 | normalized growth (S. cerevisiae deletion strains, locus YNL207W, strain RIO2, stronger effect = lower value): 0.993 | normalized growth (S. cerevisiae deletion strains, locus YNL222W, strain SSU72, stronger effect = lower value): 0.981 | normalized growth (S. cerevisiae deletion strains, locus YNL307C, strain MCK1 (second series), stronger effect = lower value): 0.988 | normalized growth (S. cerevisiae deletion strains, locus YOL078W, strain AVO1, stronger effect = lower value): 0.993 | normalized growth (S. cerevisiae deletion strains, locus YOL136C, strain PFK27, stronger effect = lower value): 0.976 | normalized growth (S. cerevisiae deletion strains, locus YOR061W, strain CKA2, stronger effect = lower value): 0.994 | normalized growth (S. cerevisiae deletion strains, locus YOR119C, strain RIO1, stronger effect = lower value): 1 | normalized growth (S. cerevisiae deletion strains, locus YOR231W, strain MKK1, stronger effect = lower value): 0.918 | normalized growth (S. cerevisiae deletion strains, locus YOR329C, strain SCD5, stronger effect = lower value): 0.985 | normalized growth (S. cerevisiae deletion strains, locus YPL031C, strain PHO85, stronger effect = lower value): 0.989 | normalized growth (S. cerevisiae deletion strains, locus YPL153C, strain RAD53, stronger effect = lower value): 0.97 | normalized growth (S. cerevisiae deletion strains, locus YPL204W, strain HRR25, stronger effect = lower value): 0.981 | normalized growth (S. cerevisiae deletion strains, locus YPL209C, strain IPL1, stronger effect = lower value): 0.989 | normalized growth (S. cerevisiae deletion strains, locus YPL256C, strain CLN2, stronger effect = lower value): 0.924 | normalized growth (S. cerevisiae deletion strains, locus YPR025C, strain CCL1, stronger effect = lower value): 0.986 | normalized growth (S. cerevisiae deletion strains, locus YPR106W, strain ISR1, stronger effect = lower value): 0.979 | normalized growth (S. cerevisiae deletion strains, locus YPR111W, strain DBF20, stronger effect = lower value): 0.977 | normalized growth (S. cerevisiae deletion strains, strain NNK1, stronger effect = lower value): 0.983 | normalized growth (S. cerevisiae deletion strains, strain TSCII, stronger effect = lower value): 0.982

O=C(CC(Nc1ccccc1)c1ccccc1)C1CC1 (stereo not given)
normalized growth (S. cerevisiae deletion strains, locus YAL013W, strain DEP1, stronger effect = lower value): 1 | normalized growth (S. cerevisiae deletion strains, locus YBR229C, strain ROT2, stronger effect = lower value): 0.99 | normalized growth (S. cerevisiae deletion strains, locus YCL061C, strain MRC1, stronger effect = lower value): 0.974 | normalized growth [7]: 0.988 | normalized growth (S. cerevisiae deletion strains, locus YDL134C, strain PPH21, stronger effect = lower value): 0.982 | normalized growth (S. cerevisiae deletion strains, locus YDR150W, strain NUM1, stronger effect = lower value): 0.982 | normalized growth (S. cerevisiae deletion strains, locus YEL061C, strain CIN8, stronger effect = lower value): 0.992 | normalized growth (S. cerevisiae deletion strains, locus YGR078C, strain PAC10, stronger effect = lower value): 1.03 | normalized growth [8]: 0.968 | normalized growth (S. cerevisiae deletion strains, locus YHR087W, strain rtc3, stronger effect = lower value): 1.04 | normalized growth (S. cerevisiae deletion strains, locus YJL187C, strain SWE1, stronger effect = lower value): 1 | normalized growth (S. cerevisiae deletion strains, locus YJR043C, strain POL32, stronger effect = lower value): 0.996 | normalized growth [1]: 0.969 | normalized growth (S. cerevisiae deletion strains, locus YLR039C, strain RIC1, stronger effect = lower value): 0.869 | normalized growth (S. cerevisiae deletion strains, locus YLR058C, strain SHM2 (second series), stronger effect = lower value): 0.998 | normalized growth (S. cerevisiae deletion strains, locus YLR085C, strain ARP6, stronger effect = lower value): 0.992 | normalized growth (S. cerevisiae deletion strains, locus YLR262C, strain YPT6, stronger effect = lower value): 0.938 | normalized growth (S. cerevisiae deletion strains, locus YML094W, strain GIM5, stronger effect = lower value): 1.01 | normalized growth (S. cerevisiae deletion strains, locus YMR219W, strain ESC1, stronger effect = lower value): 0.994 | normalized growth (S. cerevisiae deletion strains, locus YMR263W, strain SAP30, stronger effect = lower value): 1.01 | normalized growth [2]: 1.19 | normalized growth [3]: 0.989 | normalized growth (S. cerevisiae deletion strains, locus YNL153C, strain GIM3, stronger effect = lower value): 1.01 | normalized growth (S. cerevisiae deletion strains, locus YNL298W, strain CLA4 (second series), stronger effect = lower value): 0.985 | normalized growth [4]: 0.982 | normalized growth (S. cerevisiae deletion strains, locus YNR030W, strain Alg12, stronger effect = lower value): 1 | normalized growth [5]: 1.02 | normalized growth [6]: 0.981 | normalized growth (S. cerevisiae deletion strains, locus YPR135W, strain CTF4, stronger effect = lower value): 0.915 | normalized growth (S. cerevisiae strains, strain wild type, stronger effect = lower value): 0.979
